Here are results for seven molecules from ChEMBL document CHEMBL1961873, “Compounds: GSK PKIS; Assays: Nanosyn kinase panel” (2012).

Assay [1] concerns the target Serine/threonine-protein kinase pim-2 (Homo sapiens) (UniProt Q9P1W9). The settings on record: at 1 µM.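 Note: each value is a mean of the inhibition measurements against the kinase.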
Assay [2] concerns the target Serine/threonine-protein kinase pim-3 (Homo sapiens) (UniProt Q86V86). The settings on record: at 0.1 µM.
Assay [3] has the same target. The settings on record: at 1 µM.
Assay [4] concerns the target T1, MAP kinase-activated protein kinase 5 (Homo sapiens) (UniProt Q8IW41).
T1 sequence (whole entry): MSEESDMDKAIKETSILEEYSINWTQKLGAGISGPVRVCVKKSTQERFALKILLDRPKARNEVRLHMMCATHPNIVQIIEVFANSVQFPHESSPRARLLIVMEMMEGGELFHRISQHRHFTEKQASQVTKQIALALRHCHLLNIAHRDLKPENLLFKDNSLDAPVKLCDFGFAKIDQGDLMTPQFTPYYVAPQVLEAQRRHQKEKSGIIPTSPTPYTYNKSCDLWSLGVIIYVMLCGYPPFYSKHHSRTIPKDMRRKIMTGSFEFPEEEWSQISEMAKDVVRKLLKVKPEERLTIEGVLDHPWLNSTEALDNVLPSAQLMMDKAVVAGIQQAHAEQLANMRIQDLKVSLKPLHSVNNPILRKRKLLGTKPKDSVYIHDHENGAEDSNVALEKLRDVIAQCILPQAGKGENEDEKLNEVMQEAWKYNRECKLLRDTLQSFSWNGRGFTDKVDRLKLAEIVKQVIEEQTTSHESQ
The settings on record: at 0.1 µM.

For assay [5], the target named is T1, MAP kinase-activated protein kinase 5 (Homo sapiens). Conditions: at 1 µM.
The target of assay [6] is Serine/threonine-protein kinase SIK1 (Homo sapiens) (UniProt P57059). The settings on record: at 0.1 µM.
Sequence of Serine/threonine-protein kinase SIK1 (Homo sapiens) (P57059 whole entry): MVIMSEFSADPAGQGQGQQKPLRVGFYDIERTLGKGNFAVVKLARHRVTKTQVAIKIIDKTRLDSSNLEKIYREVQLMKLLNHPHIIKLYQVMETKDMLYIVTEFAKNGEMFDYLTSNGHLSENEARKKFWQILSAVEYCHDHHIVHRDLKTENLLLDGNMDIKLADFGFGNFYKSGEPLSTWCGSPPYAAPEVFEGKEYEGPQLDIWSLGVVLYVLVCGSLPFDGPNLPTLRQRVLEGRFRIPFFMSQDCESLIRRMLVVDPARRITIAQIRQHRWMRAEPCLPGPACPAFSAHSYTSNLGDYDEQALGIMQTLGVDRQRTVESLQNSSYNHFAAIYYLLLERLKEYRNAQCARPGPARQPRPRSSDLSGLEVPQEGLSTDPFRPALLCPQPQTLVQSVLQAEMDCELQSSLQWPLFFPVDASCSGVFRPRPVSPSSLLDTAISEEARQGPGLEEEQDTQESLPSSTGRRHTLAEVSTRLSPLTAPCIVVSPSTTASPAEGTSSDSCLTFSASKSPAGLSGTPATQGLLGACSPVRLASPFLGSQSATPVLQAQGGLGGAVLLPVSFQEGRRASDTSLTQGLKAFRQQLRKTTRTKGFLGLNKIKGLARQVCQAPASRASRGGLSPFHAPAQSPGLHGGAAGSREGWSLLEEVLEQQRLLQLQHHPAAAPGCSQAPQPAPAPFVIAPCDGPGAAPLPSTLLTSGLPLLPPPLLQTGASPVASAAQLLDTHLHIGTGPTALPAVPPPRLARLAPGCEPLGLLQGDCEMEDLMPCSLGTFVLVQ
Assay [7] shares this target. The settings on record: at 1 µM.
The target of assay [8] is Serine/threonine-protein kinase SIK2 (Homo sapiens) (UniProt Q9H0K1). Conditions: at 0.1 µM.
Sequence of Serine/threonine-protein kinase SIK2 (Homo sapiens) (Q9H0K1 whole entry, looked up): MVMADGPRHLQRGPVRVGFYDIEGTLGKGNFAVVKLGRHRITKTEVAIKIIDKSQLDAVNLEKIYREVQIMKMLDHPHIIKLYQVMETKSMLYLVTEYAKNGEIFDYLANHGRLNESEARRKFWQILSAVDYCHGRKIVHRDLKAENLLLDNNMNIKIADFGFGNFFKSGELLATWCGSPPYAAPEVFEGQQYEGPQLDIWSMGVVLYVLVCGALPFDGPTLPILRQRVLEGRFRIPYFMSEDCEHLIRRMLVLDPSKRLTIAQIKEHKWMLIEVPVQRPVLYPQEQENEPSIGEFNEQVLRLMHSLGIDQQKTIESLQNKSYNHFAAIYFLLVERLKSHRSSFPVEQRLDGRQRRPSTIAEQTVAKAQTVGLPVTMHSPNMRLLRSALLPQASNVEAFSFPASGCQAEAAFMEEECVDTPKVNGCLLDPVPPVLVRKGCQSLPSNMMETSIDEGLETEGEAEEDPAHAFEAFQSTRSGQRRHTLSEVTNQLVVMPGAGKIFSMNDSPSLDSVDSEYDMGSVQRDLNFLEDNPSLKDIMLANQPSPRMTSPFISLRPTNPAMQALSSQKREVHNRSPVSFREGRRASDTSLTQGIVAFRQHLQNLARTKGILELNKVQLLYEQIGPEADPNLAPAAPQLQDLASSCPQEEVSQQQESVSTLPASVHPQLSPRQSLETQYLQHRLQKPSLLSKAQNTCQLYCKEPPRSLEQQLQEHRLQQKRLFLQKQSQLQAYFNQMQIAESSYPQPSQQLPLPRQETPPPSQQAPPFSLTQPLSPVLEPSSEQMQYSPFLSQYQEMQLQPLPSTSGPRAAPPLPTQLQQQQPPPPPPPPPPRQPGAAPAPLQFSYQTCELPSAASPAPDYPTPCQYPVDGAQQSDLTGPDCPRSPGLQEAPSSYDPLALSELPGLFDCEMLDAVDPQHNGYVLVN
For assay [9] the target is unchanged. Conditions: at 1 µM.
Assay [10] deals with T2, Serine/threonine-protein kinase TBK1 (Homo sapiens) (UniProt Q9UHD2).
T2 sequence (whole entry): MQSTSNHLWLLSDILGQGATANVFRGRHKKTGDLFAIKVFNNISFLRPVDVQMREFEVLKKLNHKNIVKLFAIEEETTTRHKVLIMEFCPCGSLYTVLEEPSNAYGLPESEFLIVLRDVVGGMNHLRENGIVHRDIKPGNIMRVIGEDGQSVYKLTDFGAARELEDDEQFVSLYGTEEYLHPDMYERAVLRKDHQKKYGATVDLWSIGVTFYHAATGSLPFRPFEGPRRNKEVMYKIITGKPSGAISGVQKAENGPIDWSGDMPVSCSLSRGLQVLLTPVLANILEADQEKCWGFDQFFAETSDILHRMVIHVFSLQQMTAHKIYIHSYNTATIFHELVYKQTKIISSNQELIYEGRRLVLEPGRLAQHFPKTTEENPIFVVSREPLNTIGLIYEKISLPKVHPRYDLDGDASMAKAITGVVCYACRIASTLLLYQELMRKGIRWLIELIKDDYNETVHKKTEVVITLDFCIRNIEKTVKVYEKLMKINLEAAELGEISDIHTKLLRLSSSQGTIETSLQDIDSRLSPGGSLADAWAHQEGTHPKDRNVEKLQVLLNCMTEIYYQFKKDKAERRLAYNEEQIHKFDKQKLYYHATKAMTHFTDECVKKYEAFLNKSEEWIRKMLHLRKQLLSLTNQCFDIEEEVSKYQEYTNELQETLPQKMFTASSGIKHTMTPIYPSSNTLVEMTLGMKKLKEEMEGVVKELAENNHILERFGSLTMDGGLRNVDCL
The settings on record: at 0.1 µM.

Assay [11] concerns the target T2, Serine/threonine-protein kinase TBK1 (Homo sapiens). Conditions: at 1 µM.
Assay [12] has as its target T3, Testis-specific serine/threonine-protein kinase 1 (Homo sapiens) (UniProt Q9BXA7).
T3 sequence (whole entry): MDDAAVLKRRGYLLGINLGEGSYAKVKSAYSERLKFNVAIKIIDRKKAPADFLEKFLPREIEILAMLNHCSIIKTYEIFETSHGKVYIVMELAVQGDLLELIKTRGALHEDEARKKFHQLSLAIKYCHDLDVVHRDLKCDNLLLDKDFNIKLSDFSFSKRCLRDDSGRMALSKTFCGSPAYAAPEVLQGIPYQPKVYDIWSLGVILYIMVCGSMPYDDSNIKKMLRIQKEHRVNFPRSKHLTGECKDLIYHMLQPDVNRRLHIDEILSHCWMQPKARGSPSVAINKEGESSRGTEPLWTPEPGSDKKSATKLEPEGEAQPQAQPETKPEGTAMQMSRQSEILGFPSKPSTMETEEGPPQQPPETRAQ
Conditions: at 0.1 µM.

For assay [13], the target named is T3, Testis-specific serine/threonine-protein kinase 1 (Homo sapiens). The settings on record: at 1 µM.
The target of assay [14] is T4, Testis-specific serine/threonine-protein kinase 2 (Homo sapiens) (UniProt Q96PF2).
T4 sequence (whole entry): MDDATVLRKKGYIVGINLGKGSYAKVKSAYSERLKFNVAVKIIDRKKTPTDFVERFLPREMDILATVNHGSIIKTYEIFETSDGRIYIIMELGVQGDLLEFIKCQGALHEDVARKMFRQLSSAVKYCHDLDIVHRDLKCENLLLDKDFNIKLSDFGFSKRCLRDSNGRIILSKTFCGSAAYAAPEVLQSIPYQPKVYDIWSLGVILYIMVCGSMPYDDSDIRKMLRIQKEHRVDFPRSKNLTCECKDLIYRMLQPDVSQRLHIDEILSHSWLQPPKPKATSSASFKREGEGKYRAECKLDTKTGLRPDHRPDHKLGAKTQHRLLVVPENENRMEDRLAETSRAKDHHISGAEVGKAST
Conditions: at 0.1 µM.

Assay [15] addresses T4, Testis-specific serine/threonine-protein kinase 2 (Homo sapiens). Conditions: at 1 µM.
The target of assay [16] is Casein kinase I isoform alpha (Homo sapiens) (UniProt P48729). Conditions: at 0.1 µM.
Sequence of Casein kinase I isoform alpha (Homo sapiens) (P48729 2-337 limits assumed): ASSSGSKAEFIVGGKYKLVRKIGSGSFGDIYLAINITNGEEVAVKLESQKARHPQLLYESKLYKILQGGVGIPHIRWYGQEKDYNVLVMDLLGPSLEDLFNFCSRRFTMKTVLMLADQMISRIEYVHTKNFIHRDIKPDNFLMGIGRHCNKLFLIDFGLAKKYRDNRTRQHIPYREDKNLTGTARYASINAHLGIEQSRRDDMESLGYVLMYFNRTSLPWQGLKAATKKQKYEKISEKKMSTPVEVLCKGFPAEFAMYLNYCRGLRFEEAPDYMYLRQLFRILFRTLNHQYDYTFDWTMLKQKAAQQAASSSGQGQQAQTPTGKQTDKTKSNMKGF
Assay [17] shares this target. Conditions: at 1 µM.
For assay [18], the target named is Casein kinase I isoform gamma-1 (Homo sapiens) (UniProt Q9HCP0). The settings on record: at 0.1 µM.
Sequence of Casein kinase I isoform gamma-1 (Homo sapiens) (Q9HCP0 whole entry, looked up, canonical isoform): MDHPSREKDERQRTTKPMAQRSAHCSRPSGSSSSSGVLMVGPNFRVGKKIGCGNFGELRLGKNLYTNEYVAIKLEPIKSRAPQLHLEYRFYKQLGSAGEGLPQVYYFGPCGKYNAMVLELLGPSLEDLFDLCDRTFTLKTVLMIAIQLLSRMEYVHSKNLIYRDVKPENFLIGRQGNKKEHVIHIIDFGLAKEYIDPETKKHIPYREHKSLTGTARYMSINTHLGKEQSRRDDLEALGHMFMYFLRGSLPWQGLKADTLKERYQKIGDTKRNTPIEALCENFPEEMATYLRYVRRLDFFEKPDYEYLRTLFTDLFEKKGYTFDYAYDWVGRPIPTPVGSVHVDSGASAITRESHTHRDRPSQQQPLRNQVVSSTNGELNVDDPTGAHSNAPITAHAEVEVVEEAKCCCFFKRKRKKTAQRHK
Assay [19] shares this target. The settings on record: at 1 µM.
Assay [20] deals with Casein kinase I isoform gamma-2 (Homo sapiens) (UniProt P78368). The settings on record: at 0.1 µM.
Sequence of Casein kinase I isoform gamma-2 (Homo sapiens) (P78368 whole entry, looked up, canonical isoform): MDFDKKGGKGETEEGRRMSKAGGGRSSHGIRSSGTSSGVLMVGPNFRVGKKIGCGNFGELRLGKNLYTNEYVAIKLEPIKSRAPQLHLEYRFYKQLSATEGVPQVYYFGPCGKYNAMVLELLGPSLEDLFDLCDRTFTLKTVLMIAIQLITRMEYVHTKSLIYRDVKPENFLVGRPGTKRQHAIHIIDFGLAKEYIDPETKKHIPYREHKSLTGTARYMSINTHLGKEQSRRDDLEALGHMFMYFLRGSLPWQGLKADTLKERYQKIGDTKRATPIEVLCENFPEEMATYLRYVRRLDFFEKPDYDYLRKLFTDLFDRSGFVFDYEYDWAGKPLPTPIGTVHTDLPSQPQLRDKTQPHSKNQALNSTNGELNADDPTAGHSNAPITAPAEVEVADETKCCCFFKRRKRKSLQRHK

Sequence of Serine/threonine-protein kinase pim-2 (Homo sapiens) (Q9P1W9 whole entry, looked up): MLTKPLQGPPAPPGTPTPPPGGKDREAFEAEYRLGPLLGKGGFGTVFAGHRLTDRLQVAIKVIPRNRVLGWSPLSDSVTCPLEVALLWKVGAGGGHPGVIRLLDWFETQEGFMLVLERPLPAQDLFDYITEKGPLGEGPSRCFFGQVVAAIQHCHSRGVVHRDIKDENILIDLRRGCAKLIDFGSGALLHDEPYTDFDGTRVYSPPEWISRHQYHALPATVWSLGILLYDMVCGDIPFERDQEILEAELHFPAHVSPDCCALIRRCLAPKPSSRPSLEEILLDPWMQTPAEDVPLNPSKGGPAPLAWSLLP

Usually inhibition stands for the relative decrease from the control value, in per cent. In the case of `NS(=O)(=O)c1cccc(-c2cc3ccncc3cc2OCc2ccccc2)c1`, the inhibition in assay [1] was 0.25%; in assay [2], -1.15%; in [3], -3.18%; in assay [4], 1.74%; in assay [5], 0.61%; in assay [6], 0.44%. The inhibition amounted to 5.64% in assay [7]; 1.16% in assay [8]; 3.39% in assay [9]; 2.28% in assay [10]; 6.61% in assay [11]; 2.13% in assay [12]. The inhibition was found to be 0.96% in assay [13]; 2.68% in assay [14]; 0.84% in assay [15]; 0.06% in [16]; 3.92% in assay [17]; 4.57% in assay [18]. Besides, the inhibition in assay [19] was found to be 4.83%; in assay [20], 3.06%.
As to `C[C@@H](Oc1cc(-n2cnc3ccc(OC[C@@H](O)CO)cc32)sc1C(N)=O)c1ccccc1Cl`, the inhibition in assay [1] was 1.97%; in assay [2] it was 2.99%; in [3], 22.2%; in assay [4], -0.57%; in assay [5], -0.59%; in [6], -2.64%. In addition, the inhibition is 6.54% in assay [7]; 4.2% in assay [8]; 10.6% in assay [9]; 0.21% in assay [10]; -0.29% in assay [11]; 0.57% in assay [12]. Also, the inhibition in [13] was 1.14%; in assay [14], -0.99%; in assay [15], 0.82%; in assay [16] it was 2.6%; in [17], 3.43%; in assay [18], -1.5%. Also, the inhibition is 2.39% in [19] and -1.3% in [20].
`COc1cccc(-n2nc(C)c3c(N/N=C(\C)c4ccncc4)ncnc32)c1`: the inhibition in [1] is -0.42%; in assay [2], -0.59%; in assay [3], -1.03%; in assay [4], -0.18%; in assay [5] it was -0.64%; in assay [6], 1.56%. Also, the inhibition in assay [7] was 3.69%; in assay [8], 0.4%; in assay [9], -0.38%; in assay [10], -0.16%; in assay [11], -1.57%; in [12] it was 1.47%. The inhibition in assay [13] is 1.88%; in assay [14] it was -0.53%; in assay [15], -0.42%; in assay [16] it was -1.81%; in [17], 0.17%; in assay [18], 0.02%. Moreover, the inhibition in [19] was 0.62%; in [20], 0.14%.
As to `NS(=O)(=O)c1ccc(Nc2cc(-c3cccc(O)c3)n[nH]2)cc1`, the inhibition in [1] is 1.32%; in assay [2], -2.75%; in assay [3], -0.87%; in assay [4] it was 1.59%; in [5], 1.7%; in [6] it was 6.53%. Further, the inhibition was found to be 13.8% in assay [7]; 6.19% in assay [8]; 16.4% in assay [9]; 4.83% in assay [10]; 6.87% in assay [11]; 3.95% in assay [12]. In addition, the inhibition in assay [13] stood at 3.25%; in assay [14] it was 1.95%; in assay [15] it was 1.79%; in [16], 3.67%; in assay [17], 5.95%; in [18] it was 5.15%. For the same molecule, the inhibition is 6.27% in [19] and 3.99% in [20].
Regarding `Oc1cccc(-c2nc(-c3ccccc3)[nH]c2-c2ccncc2)c1`, the inhibition in assay [1] was 0.33%; in assay [2], -1.73%; in assay [3] it was 1.72%; in assay [4], 1.55%; in [5], 1.19%; in assay [6], 8.44%. The inhibition in assay [7] turned out to be 11.6%; in assay [8], 4.34%; in [9], 10.2%; in [10], 1.64%; in assay [11], 2.77%; in assay [12], 5.01%. The inhibition is 2.8% in [13]; 3.51% in assay [14]; 2.57% in assay [15]; 12.6% in assay [16]; 23.9% in assay [17]; 2.26% in assay [18]. Also, the figures for the inhibition in assay [19] and in assay [20] were 3.29% and 2.14%, respectively.
On to `Cc1ccc2c(-c3ccnc(Nc4ccc5c(c4)OCCO5)n3)c(-c3ccc(C(F)(F)F)cc3)nn2n1`, for which the inhibition was found to be 1.63% in [1]; 0.32% in assay [2]; 0.77% in [3]; 0.37% in assay [4]; 0.83% in assay [5]; 0.02% in assay [6]. Also, the inhibition in assay [7] was -0.13%; in [8] it was 10.8%; in [9] it was 0.48%; in [10] it was 0.84%; in [11] it was 4.69%; in [12] it was 1.7%. The inhibition in [13] is 2.26%; in [14], 0.67%; in assay [15], 0.47%; in assay [16], 0.54%; in [17], -3.1%; in assay [18] it was 1.24%. Besides, the inhibition in assay [19] came to 1.97%; in assay [20], 0.1%.
Turning to `NS(=O)(=O)c1ccc(-c2cc3ccncc3cc2OCc2ccccc2)cc1`, the inhibition in [1] was -1.33%; in assay [2], -0.2%; in [3], 1.38%; in assay [4], 0.82%; in [5], 1.86%; in assay [6], 4.35%. Besides, the inhibition in assay [7] worked out at 10.3%; in [8] it was 6.46%; in assay [9], 4.1%; in assay [10], 5.88%; in assay [11], 2.74%; in assay [12] it was 3.43%. Besides, the inhibition in assay [13] turned out to be 3.97%; in assay [14], 2.95%; in assay [15], 2.52%; in assay [16] it was 4.76%; in [17], 3.35%; in assay [18] it was 2.57%. The figures for the inhibition in assay [19] and in [20] were 3.44% and 1.61%, respectively.
